# Calb FLC = C. albicans growth inhibition with fluconazole, primary screen, CaCi-2 strain, Alamar Blue fluorescence; C. albicans CaCi-2 (fluconazole-resistant clinical isolate) + fluconazole, 48 h; AID 1979, 2009; hit rate 0.57% among 300,000; growth inhibition, % (concentration not given with the values);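 active means growth inhibition above about 58% in most replicates, limit read from the data, passing the limit was not always enough; inconclusive means exactly half the replicates above a set limit; inactive means most replicates below a set limit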;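 further: all wells also contain fluconazole at 8 µg/ml as a sub-toxic cotreatment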
# MPTP block = mitochondrial permeability transition pore inhibitors, primary screen, biochemical, isolated mouse mitochondria, absorbance; Ca2+ swelling absorbance, 30 min; inhibition, % at 10 µM; AID 602449, 2012; hit rate 1.4% among 360,000;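 active means inhibition of 50% or more, scaled per plate between neutral and stimulator controls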
# Beta cell apopt = inhibitors of cytokine-induced beta cell apoptosis, primary screen, luminescence; INS-1E cytokine-induced death, ATP luminescence, 48 h; percent of positive-control rescue, neutral wells zero; protection from apoptosis, % (concentration not given with the values); AID 435005, 2010; hit rate 0.8% among 300,000;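 active means Every replicate reaches about 75%, or at least half do and their mean reaches it too, limit read from the data; inconclusive means At least half of replicates reach the limit but their mean does not; inactive means Under half of replicates reach the limit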;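 further: higher means more ATP so stronger rescue from cytokine killing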
# SKKanGAS inh = S. pyogenes SKKanGAS growth inhibitors in kanamycin, primary screen, streptokinase expression inhibitor project, SKKanGAS strain, BacTiter-Glo luminescence. hit rate 1.3% among 300,000. inhibition, % at 7.5 µM. 6 h. AID 1662, 2009;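 active means mean replicate score, as percent of positive control median, at least 50; inconclusive means mean below 50 but one replicate at or above 50; inactive means mean and every replicate below 50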;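 further: strain carries kanamycin resistance gene driven by streptokinase promoter and grows in 40 µg/ml kanamycin; loss of luminescence reflects streptokinase promoter inhibition or plain growth inhibition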
# Mdm2 MdmX PPI = inhibitors of human Mdm2-MdmX association, primary screen, cell-based, luminescence, split luciferase, SaOS-2, uHTS. Protein Mdm4 (Homo sapiens) + E3 ubiquitin-protein ligase Mdm2 (Homo sapiens), …. SaOS-2 split-luciferase Mdm2/MdmX complementation. inhibition, % at 8 µM. hit rate 3% among 330,000. AID 485346, 2010;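 active means inhibition of at least 50% at 8 µM in the primary screen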
# Target sequence (O15151 whole entry, looked up): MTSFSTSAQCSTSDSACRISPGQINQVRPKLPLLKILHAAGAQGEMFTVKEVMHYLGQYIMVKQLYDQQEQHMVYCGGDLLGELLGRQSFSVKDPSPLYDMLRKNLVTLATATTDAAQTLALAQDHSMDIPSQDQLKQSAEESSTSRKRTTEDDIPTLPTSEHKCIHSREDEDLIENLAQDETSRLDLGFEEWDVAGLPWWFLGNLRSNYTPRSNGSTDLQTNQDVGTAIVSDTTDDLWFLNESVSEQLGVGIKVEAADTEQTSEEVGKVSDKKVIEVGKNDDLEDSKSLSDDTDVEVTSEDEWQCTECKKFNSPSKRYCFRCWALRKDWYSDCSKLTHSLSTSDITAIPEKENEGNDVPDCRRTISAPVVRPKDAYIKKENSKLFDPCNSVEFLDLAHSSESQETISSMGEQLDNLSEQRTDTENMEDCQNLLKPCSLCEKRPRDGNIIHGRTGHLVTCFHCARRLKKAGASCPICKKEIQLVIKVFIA
# Target sequence (Q00987 whole entry, looked up): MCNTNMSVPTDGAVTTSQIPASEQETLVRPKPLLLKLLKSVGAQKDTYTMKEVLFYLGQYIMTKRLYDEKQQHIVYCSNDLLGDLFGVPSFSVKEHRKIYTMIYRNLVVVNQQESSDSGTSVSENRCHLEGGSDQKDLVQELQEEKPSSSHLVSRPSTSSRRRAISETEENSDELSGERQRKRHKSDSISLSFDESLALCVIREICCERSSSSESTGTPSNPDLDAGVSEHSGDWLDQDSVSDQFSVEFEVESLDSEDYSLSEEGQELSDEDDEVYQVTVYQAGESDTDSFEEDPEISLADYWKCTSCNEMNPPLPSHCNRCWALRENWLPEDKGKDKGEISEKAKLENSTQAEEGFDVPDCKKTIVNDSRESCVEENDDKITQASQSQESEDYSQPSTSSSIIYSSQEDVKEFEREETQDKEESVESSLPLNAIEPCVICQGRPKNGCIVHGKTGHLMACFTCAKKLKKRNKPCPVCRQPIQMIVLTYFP
# CSC inhib = cancer stem cell viability inhibitors, primary screen, luminescence; inhibition, % at 7.5 µM; AID 2717, 2010; hit rate 1.1% among 300,000; cancer stem cell-like cells viability; in the data active means inhibition above about 75%; inconclusive means no clear call, values can overlap the other calls; tested in HMLE shEcad cells
# Numbers stand for hits; i = inactive; ? = inconclusive; nt = no result shown. Hits are enriched below; roughly 5.4% of the tested compounds scored in any of these assays.
SMILES,Calb FLC,MPTP block,Beta cell apopt,SKKanGAS inh,Mdm2 MdmX PPI,CSC inhib
CC(NC(=O)CCSc1nc(-c2ccc3c(c2)OCO3)cc(C(F)(F)F)n1)c1ccccc1 (configuration not stated),i,i,nt,i,i,i
COc1cc(-c2nnc(SCc3cc(=O)oc4cc(O)c(O)cc34)o2)cc(OC)c1OC,104,i,nt,i,i,i
Cc1ccc2c(=O)n3c(nc2c1)C(Cc1ccccc1)NC(=O)c1cccnc1-3 (configuration not stated),nt,i,nt,nt,nt,nt
O=C(Nc1ccc(NC(=O)c2cccc([N+](=O)[O-])c2)cc1)c1cccc([N+](=O)[O-])c1,i,i,i,i,i,i
O=C(Nc1nnc(-c2cccnc2)o1)c1cccc(Cl)c1,i,i,i,79,i,i
Cc1ccc(S(=O)(=O)/N=C(/c2ccccc2)N2CCOCC2)c(C)c1,81.2,i,nt,i,i,i
COc1ccc(N2CCN(S(=O)(=O)c3ccc(-c4cnc(C5CC5)o4)cc3)CC2)cc1,i,i,i,i,i,i
O=C(Nc1nnc(-c2ccco2)o1)c1ccc(Cl)s1,i,i,nt,51,i,i
CCCn1c(NC(=O)C2COc3ccccc3O2)nc2ccccc21 (configuration not stated),i,i,i,97,i,i
Cc1ccnc(Sc2ccc([N+](=O)[O-])cc2[N+](=O)[O-])n1,97.6,i,i,i,i,i
O=c1[nH]nc(Cc2ccc(-c3ccccc3Cl)o2)c2ccccc12,i,i,i,i,i,nt
Cc1cccc(C)c1NC(=O)CCc1nnc2ccc(N3CCCC3)nn12,i,i,nt,i,i,i
CC(C)c1ccc(NC(=O)C2(C)Cc3c(-c4cccc(C(N)=O)c4)ccnc3O2)cc1 (configuration not stated),nt,i,nt,nt,nt,nt
NCCNC(=O)c1c(O)c2cccc3c2n(c1=O)CCC3,i,i,nt,i,i,nt
COc1cc(NC(=O)N[C@@H](Cc2c[nH]c3ccccc23)C(=O)O)c(C(=O)O)cc1OC,i,i,i,i,i,i
COc1ccc(C/C(O)=C(\C#N)c2nc3ccccc3s2)cc1,94,i,nt,i,i,nt
Fc1ccccc1COc1ccc(-c2nnn(Cc3ccccc3F)n2)cc1,i,i,i,i,i,81
CC1CCCCC1NC(=O)/C(C#N)=C/c1ccccc1F (configuration not stated),i,i,i,i,i,81
COc1cc(-c2nc3ccc(C)cn3c2NCc2ccccc2)ccc1-c1cccc(Cl)c1,nt,i,102,nt,i,i
O=C(Nc1nnc(-c2ccc(F)cc2)o1)c1cccc([N+](=O)[O-])c1,91.1,i,i,84.1,i,i
Cc1c(-c2ccccc2)sc2nc[nH]c(=S)c12,i,i,i,i,i,i
O=C(N/N=C/c1ccccc1O)NC12CC3CC(CC(C3)C1)C2,i,i,i,84,i,i
CCc1cc2cc3c(cc2nc1SCC(=O)Nc1c[nH]c(=O)[nH]c1=O)OCO3,i,i,i,i,i,i
O=C(O)c1cc(-c2ccccc2Cl)n[nH]1,i,i,i,i,i,i
CC(C)C(=O)NNC(=O)CSc1nc(C2CCCCC2)nc2ccccc12,i,i,i,i,i,i
SMILES,Calb FLC,MPTP block,Beta cell apopt,SKKanGAS inh,Mdm2 MdmX PPI,CSC inhib
Cn1nnc(-c2ccc(OCc3ccccc3F)cc2)n1,i,i,i,53,i,i
COc1ccc2c(c1)c(/C=C/c1cc[n+](C)cc1)cn2C,81,i,i,i,i,i
Oc1ccc(N=Nc2c(O)ccc3ccccc23)cc1,i,i,i,i,i,77.6
COc1ccc(S(=O)(=O)/C(C#N)=C/Nc2ccc(NC(C)=O)cc2)cc1,i,i,i,i,i,i
COc1ccc(-c2sc3ccc(N4CCOCC4)cc3c2C#CC(C)(C)O)cc1,nt,i,i,nt,i,87
Cc1ccc(-c2n[nH]c3c2CCC3)cc1,i,i,i,55,i,i
NC(=O)CC(NC(=O)c1cccc(Br)c1)c1ccc(NC2CCC2)c([N+](=O)[O-])c1 (configuration not stated),i,i,i,i,i,i
COc1cc(N=Nc2ccc3ccccc3c2)ccc1O,i,i,i,i,i,93.0
C=CCNc1sc(C(=O)c2ccc(Br)s2)c(N)c1C#N,i,i,i,i,i,nt
COc1ccc(-c2cc3c(=O)n(CC(=O)NCc4cccnc4)ncn3n2)cc1,i,i,i,i,i,i
CCCCCn1c(=O)[nH]c2cc(C(=O)NCCCN3CCC(C)CC3)ccc2c1=O,i,i,i,i,i,nt
COC(=O)/C(=C\c1ccc([N+](=O)[O-])o1)NC(=O)c1ccccc1,102,i,i,i,i,i
Nc1ccc(C#Cc2c(-c3ccsc3)oc3ccc(N4CCOCC4)cc23)cc1,i,i,nt,i,i,i
CC(OC(=O)c1oc2ccccc2c1COc1ccccc1)C(N)=O (configuration not stated),109,i,nt,i,i,i
Cc1cccc(OCCNc2cc(N3CCN(C)CC3)ccc2[N+](=O)[O-])c1,i,i,i,i,i,79.8
COC(=O)c1c(NC(NC(=O)C(C)C)C(Cl)(Cl)Cl)sc2c1CCCC2 (configuration not stated),i,i,i,57.7,i,nt
CC(=O)Nc1ccc(S(=O)(=O)Nc2cc(C)ccn2)cc1,i,i,i,i,i,i
COc1ccc(C(=O)C(=O)N2CCN(C(=O)OCc3ccccc3)CC2)cc1,nt,i,nt,nt,nt,nt
Cc1ccccc1Sc1ncnc2onc(C)c12,i,i,i,i,i,i
Cc1nn(-c2nc3ccccc3[nH]2)c(=O)c2ccccc12,i,i,86,?,nt,97
O=C(/C=C/c1ccccc1)CC(=O)c1ccccc1O,i,i,i,50,i,i
CCOc1ccc(-c2cc(C(=O)OC)nc3c2c(=O)n(C)c(=O)n3C)cc1,i,i,i,93,i,i
Cn1c2ccccc2c(=O)c2ccc(C#Cc3ccc(N)cc3)cc21,i,i,i,70,i,i
O=C(NCC(=O)N1CCN(c2ccccc2)CC1)c1cccs1,i,i,i,i,i,i
Clc1ccc(/C=N/NC(=Nc2ccccc2)c2ccccn2)c(Cl)c1,?,i,i,52,i,i
CCCCCCCCC/C(=N\O)c1ccccn1,?,i,i,97,i,i
Cc1ccc(CCNC(=O)c2nc(CS(=O)(=O)c3ccc(Cl)cc3)no2)cc1,i,i,i,i,i,i
Cc1cc2c(cc1C)C(c1ccccc1Br)CC(=O)N2 (configuration not stated),i,i,i,i,i,i
